# Assay results as given in PubChem BioAssay (NCATS).
# Inconclusive results are not listed. Calls of active or inactive are those of the source. Calls follow the shape of the dose curve; as a rule, active = well fitted curve in the direction sought with a large enough effect; inconclusive = small, poorly fitted or top-dose-only effect, or another doubt; inactive = no such curve, though single readings can be large; an effect the other way counts as inactive or inconclusive.
# Tests used:
# [1] = qHTS of pediatric cancer cell lines to identify multiple opportunities for drug repurposing: Primary screen for NB1643 cells (AID 1347099); also: nearly all actives have a fitted effect of over 50% in size
# Procedure, shortened: (§1)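 Quantitative HTS format: each compound titrated (MIPE 11 points from 0.78 nM, NPC 8 points from 0.59 nM) onto cells plated 5 hours earlier. After 48 h at 37 degrees C, CellTiter-Glo luminescence was recorded.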
# [2] = qHTS of pediatric cancer cell lines to identify multiple opportunities for drug repurposing: Primary screen for LAN-5 cells (AID 1347100)
# Procedure, shortened: (§2)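 Viability after 48 h compound treatment at 37C, 500-1,000 cells/well, read as ATP luminescence with CellTiter-Glo. Primary screens used 11-point (MIPE, 0.78 nM-46 µM) or 8-point (NPC, 0.59 nM-46 µM) final concentrations; follow-up screens used 11-point dilutions.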
# [3] = qHTS of pediatric cancer cell lines to identify multiple opportunities for drug repurposing: Primary screen for BT-12 cells (AID 1347101); also: nearly all actives have a fitted effect of over 25% in size
# Procedure, shortened: (§3)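 Cells (500-1,000/well) rested 5 h, then received compounds for 48 h; metabolically active cells were measured by CellTiter-Glo luminescence. Final concentrations spanned up to 46 µM (MIPE, 11-point) or 0.59 nM-46 µM (NPC, 8-point) in primary screens, 11-point in follow-ups.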
# [4] = qHTS of pediatric cancer cell lines to identify multiple opportunities for drug repurposing: Primary screen for OHS-50 cells (AID 1347103); also: nearly all actives have a fitted effect of over 40% in size
# Procedure, shortened: as §3
# [5] = qHTS of pediatric cancer cell lines to identify multiple opportunities for drug repurposing: Primary screen for RD cells (AID 1347104); also: nearly all actives have a fitted effect of over 55% in size
# Procedure, shortened: as §1
# [6] = qHTS of pediatric cancer cell lines to identify multiple opportunities for drug repurposing: Primary screen for MG 63 (6-TG R) cells (AID 1347105); also: nearly all actives have a fitted effect of over 50% in size
# Procedure, shortened: as §1
# [7] = qHTS of pediatric cancer cell lines to identify multiple opportunities for drug repurposing: Primary screen for control Hh wild type fibroblast cells (AID 1347106); also: nearly all actives have a fitted effect of over 55% in size
# Procedure, shortened: as §2
# [8] = qHTS of pediatric cancer cell lines to identify multiple opportunities for drug repurposing: Primary screen for Rh41 cells (AID 1347108); also: nearly all actives have a fitted effect of over 70% in size
# Procedure, shortened: as §1
# [9] = qHTS of pediatric cancer cell lines to identify multiple opportunities for drug repurposing: Primary screen for Rh18 cells (AID 1347102); also: nearly all actives have a fitted effect of over 65% in size
# Procedure, shortened: as §2
# [10] = qHTS of pediatric cancer cell lines to identify multiple opportunities for drug repurposing: Confirmatory screen for NB1643 cells (AID 1347109); also: nearly all actives have a fitted effect of over 45% in size
# Procedure, shortened: as §2
# [11] = qHTS of pediatric cancer cell lines to identify multiple opportunities for drug repurposing: Confirmatory screen for A673 cells (AID 1347110); also: nearly all actives have a fitted effect of over 65% in size
# Procedure, shortened: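 A673 cells seeded at 500-1,000 cells/well, rested 5 h, then dosed; primary MIPE 11-point (0.78 nM to 46 µM), NPC (0.59 nM to 46 µM); confirmatory 11-point. CellTiter-Glo luminescence after 48 h.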
# [12] = qHTS of pediatric cancer cell lines to identify multiple opportunities for drug repurposing: Confirmatory screen for SK-N-MC cells (AID 1347111);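 also: cells exposed to compound for 48 h before the readout; nearly all actives have a fitted effect of over 70% in size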
# Procedure, shortened: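 SK-N-MC cells at 500-1,000 cells/well in growth media were pre-incubated 5 h, then exposed to compounds at 11-point dilutions for 48 h at 37 degrees C, 5% CO2. Viability was read as CellTiter-Glo luminescence.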
# [13] = qHTS of pediatric cancer cell lines to identify multiple opportunities for drug repurposing: Confirmatory screen for BT-12 cells (AID 1347112); also: nearly all actives have a fitted effect of over 55% in size
# Procedure, shortened: as §2
# [14] = qHTS of pediatric cancer cell lines to identify multiple opportunities for drug repurposing: Confirmatory screen for LAN-5 cells (AID 1347113); also: nearly all actives have a fitted effect of over 65% in size
# Procedure, shortened: as §2
# [15] = qHTS of pediatric cancer cell lines to identify multiple opportunities for drug repurposing: Confirmatory screen for DAOY cells (AID 1347114); also: nearly all actives have a fitted effect of over 65% in size
# Procedure, shortened: (§4)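 Viability measured as metabolically active cells via CellTiter-Glo luminescence following 48 hours of compound exposure, 11-point dilutions in confirmatory testing. 500-1,000 cells/well plated 5 hours before dosing; controls were DMSO and 2.3 µM bortezomib.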
# [16] = qHTS of pediatric cancer cell lines to identify multiple opportunities for drug repurposing: Confirmatory screen for NB-EBc1 cells (AID 1347115); also: nearly all actives have a fitted effect of over 45% in size
# Procedure, shortened: as §2
# [17] = qHTS of pediatric cancer cell lines to identify multiple opportunities for drug repurposing: Confirmatory screen for SJ-GBM2 cells (AID 1347116); also: nearly all actives have a fitted effect of over 60% in size
# Procedure, shortened: as §4
# [18] = qHTS of pediatric cancer cell lines to identify multiple opportunities for drug repurposing: Confirmatory screen for BT-37 cells (AID 1347117); also: nearly all actives have a fitted effect of over 55% in size
# Procedure, shortened: as §2
# [19] = qHTS of pediatric cancer cell lines to identify multiple opportunities for drug repurposing: Primary screen for Rh30 cells (AID 1347107); also: nearly all actives have a fitted effect of over 75% in size
# Procedure, shortened: as §2
# Potency is read from the fitted curve at half-maximal effect.
Compound,Potency [1],Potency [2],Potency [3],Potency [4],Potency [5],Potency [6],Potency [7],Potency [8],Potency [9],Potency [10],Potency [11],Potency [12],Potency [13],Potency [14],Potency [15],Potency [16],Potency [17],Potency [18],Potency [19]
O=C(O)c1ccc2c(c1)nc(Nc1cccc(Cl)c1)c1ccncc12,2.64 µM (active),7.43 µM (active),19.3 µM (active),3.06 µM (active),9.35 µM (active),3.72 µM (active),inactive,14.8 µM (active),–,–,–,–,–,–,–,–,–,–,–
CC(C)[C@H](C(=O)Nc1ccc(C(=O)NO)cc1)c1ccccc1,0.418 µM (active),0.526 µM (active),3.06 µM (active),1.22 µM (active),2.64 µM (active),2.96 µM (active),16.6 µM (active),1.18 µM (active),0.743 µM (active),0.585 µM (active),1.04 µM (active),0.465 µM (active),9.27 µM (active),0.827 µM (active),2.33 µM (active),0.928 µM (active),1.47 µM (active),1.04 µM (active),–
Nc1nc(NCCNc2ncc(-n3ccnc3)c(-c3ccc(Cl)cc3Cl)n2)ccc1[N+](=O)[O-],18.7 µM (active),10.5 µM (active),24.3 µM (active),–,14.8 µM (active),14.8 µM (active),–,–,14.8 µM (active),–,–,–,–,–,–,–,–,–,–
Cc1ccc(-c2ncn(-c3ccc(Nc4nccc(-c5cccc(N6CCOCC6)c5)n4)cc3)n2)cn1,0.0526 µM (active),0.0662 µM (active),0.122 µM (active),0.217 µM (active),0.105 µM (active),0.0935 µM (active),0.166 µM (active),0.132 µM (active),–,0.107 µM (active),0.17 µM (active),0.12 µM (active),0.214 µM (active),0.0955 µM (active),0.24 µM (active),–,0.24 µM (active),0.0851 µM (active),–
O=C(c1ccc(Nc2nccc(-c3cc4ccccc4s3)n2)cc1)N1CCC(N2CCCC2)CC1,11.8 µM (active),11.8 µM (active),27.3 µM (active),7.69 µM (active),–,18.7 µM (active),–,18.7 µM (active),14.8 µM (active),–,–,–,–,–,–,–,–,–,23.5 µM (active)
COC(=O)c1ccc2c(C(=Nc3ccc(N(C)C(=O)CN4CCN(C)CC4)cc3)c3ccccc3)c(O)[nH]c2c1,2.35 µM (active),2.35 µM (active),–,5.44 µM (active),–,–,–,18.7 µM (active),–,16.5 µM (active),–,18.5 µM (active),inactive,18.5 µM (active),26.1 µM (active),inactive,inactive,–,–
Nc1ccn([C@@H]2O[C@H](CO)[C@H](O)C2(F)F)c(=O)n1,0.469 µM (active),0.0935 µM (active),–,–,–,–,inactive,inactive,inactive,–,0.0585 µM (active),–,–,–,–,–,–,0.0074 µM (active),inactive
CCn1nnc2c(N3CCOCC3)nc(-c3ccc(NC(=O)Nc4ccc(C(=O)N5CCN(C)CC5)cc4)cc3)nc21,0.0743 µM (active),0.0833 µM (active),–,0.0273 µM (active),0.0264 µM (active),0.0469 µM (active),–,0.0935 µM (active),0.0418 µM (active),1.85 µM (active),0.585 µM (active),0.657 µM (active),–,0.522 µM (active),–,–,0.737 µM (active),0.329 µM (active),7.43 µM (active)
CC(=O)SC[C@@H](C)C(=O)N1CCC[C@H]1C(=O)N[C@@H](Cc1ccccc1)C(=O)O,inactive,inactive,–,inactive,inactive,inactive,inactive,inactive,inactive,–,–,–,–,–,–,–,–,–,inactive
CCn1cc(-c2ccnc3[nH]c(-c4cccc(CN(C)C)c4)cc23)c(-c2ccc(NC(=O)N(C)C)cc2)n1,3.32 µM (active),0.0264 µM (active),–,3.85 µM (active),10.5 µM (active),4.69 µM (active),20.9 µM (active),5.9 µM (active),16.6 µM (active),3.69 µM (active),1.85 µM (active),0.0657 µM (active),–,6.57 µM (active),18.5 µM (active),–,0.928 µM (active),5.22 µM (active),14.8 µM (active)
CC(=O)Nc1sc2c(c1-c1nc3ccccc3s1)CNC2,5.26 µM (active),10.5 µM (active),–,–,–,inactive,inactive,–,–,–,–,–,–,–,–,–,–,–,–
CC(NCc1ccc2c(c1)nc(NC(=O)c1ccc(-c3cn[nH]c3)s1)n2CC(C)(C)O)C(C)(C)C (stereo not drawn),0.372 µM (active),0.132 µM (active),0.968 µM (active),–,1.05 µM (active),2.35 µM (active),2.35 µM (active),0.743 µM (active),–,0.293 µM (active),0.827 µM (active),–,0.928 µM (active),–,1.47 µM (active),0.827 µM (active),1.04 µM (active),–,14.8 µM (active)
O=C1CCC[C@@H]2[C@H]3CCC[N+]4([O-])CCC[C@@H](CN12)[C@@H]34 (stereo partly drawn),inactive,inactive,–,inactive,inactive,inactive,inactive,inactive,inactive,–,–,–,–,–,–,–,–,–,inactive
CC1(O)CC(c2nc(-c3ccc4ccc(-c5ccccc5)nc4c3)c3c(N)nccn23)C1 (stereo not drawn),2.09 µM (active),0.418 µM (active),17.2 µM (active),0.544 µM (active),0.59 µM (active),–,inactive,0.935 µM (active),–,–,–,–,–,–,–,–,–,–,–
